# Results filed as inconclusive are left out. Active and inactive are the calls of the source. The calls were made as follows, unless noted: active = hit-call score of the fitted dose curve at least 0.9, where 1 is the maximum; inconclusive = response in the unintended direction; inactive = score below 0.9.
# How the values were obtained:
# [1] = molecular target: human Retinoic Acid Receptor beta (RARb), RARB (gene 5915) (UniProt P10826); assay: ATG_RARb_TRANS: Attagene TRANS-FACTORIAL HepG2 Assay for human Retinoic Acid Receptor beta (AID 2283004)
# Chain of human Retinoic Acid Receptor beta (RARb), RARB (gene 5915) (P10826 whole entry, looked up, the tested form may be a part): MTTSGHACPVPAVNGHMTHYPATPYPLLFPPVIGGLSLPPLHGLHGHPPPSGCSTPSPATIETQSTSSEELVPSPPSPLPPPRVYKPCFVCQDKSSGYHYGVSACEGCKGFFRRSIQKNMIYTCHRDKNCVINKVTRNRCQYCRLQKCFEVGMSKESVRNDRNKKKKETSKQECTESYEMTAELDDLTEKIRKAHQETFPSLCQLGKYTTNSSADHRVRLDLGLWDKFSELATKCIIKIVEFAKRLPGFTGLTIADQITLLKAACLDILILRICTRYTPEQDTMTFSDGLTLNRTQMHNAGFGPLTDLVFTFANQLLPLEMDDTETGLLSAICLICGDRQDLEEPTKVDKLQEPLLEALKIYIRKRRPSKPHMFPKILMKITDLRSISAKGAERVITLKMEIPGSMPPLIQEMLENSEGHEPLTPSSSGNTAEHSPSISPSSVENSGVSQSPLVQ
# Outline: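 HepG2, transient MRTU transfection, NR–Gal4 chimera, 24 h treatment; RT-PCR plus CE fluorescence detection of reporter mRNA; gain of signal vs DMSO.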
# [2] = molecular target: Retinoic acid receptor alpha (Homo sapiens) (UniProt P10276); assay: ATG_RARa_TRANS: Attagene TRANS-FACTORIAL HepG2 Assay for human Retinoic Acid Receptor alpha (RARa) (AID 2283005)
# Chain of Retinoic acid receptor alpha (Homo sapiens) (P10276 whole entry, looked up, the tested form may be a part): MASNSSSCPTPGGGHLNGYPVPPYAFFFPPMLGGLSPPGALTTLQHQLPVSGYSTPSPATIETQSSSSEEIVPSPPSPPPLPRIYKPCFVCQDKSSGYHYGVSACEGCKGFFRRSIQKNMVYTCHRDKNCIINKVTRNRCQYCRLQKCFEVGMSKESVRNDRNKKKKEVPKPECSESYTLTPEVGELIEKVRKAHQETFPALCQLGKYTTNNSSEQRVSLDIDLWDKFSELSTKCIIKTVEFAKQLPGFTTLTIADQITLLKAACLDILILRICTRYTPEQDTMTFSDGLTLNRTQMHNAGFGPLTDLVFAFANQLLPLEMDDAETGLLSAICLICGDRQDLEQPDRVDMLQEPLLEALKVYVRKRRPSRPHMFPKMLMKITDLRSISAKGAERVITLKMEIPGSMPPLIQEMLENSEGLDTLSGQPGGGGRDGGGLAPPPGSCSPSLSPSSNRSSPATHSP
# Outline: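 HepG2 cells transiently transfected with multiple reporter units expressing chimeric RARα-GAL4 fusion, with GAL4-UAS-driven reporters. After 24 h compound exposure, reporter mRNA induction quantified by RT-PCR and capillary electrophoresis with fluorescent labeling; gain-of-signal fitted relative to DMSO control.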
# [3] = BSK_3C_Proliferation: Cell Proliferation Assessment in the BioMAP Diversity Plus: 3C Assay (AID 2283006; active = hit-call score of the fitted dose curve at least 0.9, where 1 is the maximum; inactive = score below 0.9;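 as to AC50: potency may reflect either rise or fall in cell number versus DMSO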); settings: primary human endothelial cells (HUVEC)
# Outline: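 Proliferation as total protein: sulforhodamine B (0.1%) stain of TCA-fixed subconfluent human umbilical vein endothelial cells, absorbance 560 nm, 48 h after dosing. Activity fitted in both directions against DMSO baseline.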
# [4] = molecular target: Peroxisome proliferator-activated receptor gamma (Homo sapiens) (UniProt P37231); assay: ATG_PPARg_TRANS: Attagene TRANS-FACTORIAL HepG2 Assay for human Peroxisome Proliferator-activated Receptor-gamma (PPARg) (AID 2283007)
# Chain of Peroxisome proliferator-activated receptor gamma (Homo sapiens) (P37231 whole entry, looked up, the tested form may be a part): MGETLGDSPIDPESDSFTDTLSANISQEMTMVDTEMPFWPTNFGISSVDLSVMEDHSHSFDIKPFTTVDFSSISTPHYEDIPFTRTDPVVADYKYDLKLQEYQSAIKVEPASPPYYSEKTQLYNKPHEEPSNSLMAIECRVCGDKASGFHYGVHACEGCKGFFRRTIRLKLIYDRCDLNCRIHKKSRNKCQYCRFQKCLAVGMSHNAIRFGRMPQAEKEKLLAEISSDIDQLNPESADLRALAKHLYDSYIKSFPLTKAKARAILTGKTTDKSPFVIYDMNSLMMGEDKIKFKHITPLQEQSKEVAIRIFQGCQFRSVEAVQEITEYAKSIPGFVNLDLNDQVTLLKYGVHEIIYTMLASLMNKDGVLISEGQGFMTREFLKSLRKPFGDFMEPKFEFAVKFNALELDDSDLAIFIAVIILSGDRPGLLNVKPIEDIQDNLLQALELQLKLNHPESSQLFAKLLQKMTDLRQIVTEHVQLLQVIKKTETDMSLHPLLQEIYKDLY
# Outline: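 Transient transfection of HepG2 with GAL4-UAS-driven reporter units; chemical dosing 24 h; total RNA → oligo(dT) RT → PCR with reporter primers → 6-FAM primer extension → HpaI digest 2 h 37 C → capillary electrophoresis. Positive direction vs DMSO.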
# [5] = molecular target: human Retinoic Acid Receptor gamma (RARg), RARG (gene 5916) (UniProt P13631); assay: ATG_RARg_TRANS: Attagene TRANS-FACTORIAL HepG2 Assay for human Retinoic Acid Receptor gamma (RARg) (AID 2283009)
# Chain of human Retinoic Acid Receptor gamma (RARg), RARG (gene 5916) (P13631 whole entry, looked up, the tested form may be a part): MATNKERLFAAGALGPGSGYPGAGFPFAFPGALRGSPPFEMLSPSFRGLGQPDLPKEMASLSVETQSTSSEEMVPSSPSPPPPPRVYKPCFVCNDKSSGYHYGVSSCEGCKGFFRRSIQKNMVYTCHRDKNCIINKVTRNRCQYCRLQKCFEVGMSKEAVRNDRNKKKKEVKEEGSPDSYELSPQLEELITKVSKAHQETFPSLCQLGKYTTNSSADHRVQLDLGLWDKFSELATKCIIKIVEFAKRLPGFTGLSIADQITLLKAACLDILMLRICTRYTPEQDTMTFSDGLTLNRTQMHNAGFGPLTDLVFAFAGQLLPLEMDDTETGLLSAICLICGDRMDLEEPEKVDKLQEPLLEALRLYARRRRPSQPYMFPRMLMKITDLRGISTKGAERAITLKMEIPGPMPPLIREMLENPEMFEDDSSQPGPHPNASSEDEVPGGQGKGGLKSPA
# Outline: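 Transactivation of exogenous RARg-Gal4 fusion measured as reporter transcript induction after 24 h in transfected HepG2 cells. RNA reverse-transcribed, amplified, fluorescently labeled and resolved by capillary electrophoresis; increase relative to DMSO.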
# [6] = molecular target: human RAR-related Orphan Receptor beta (RORb), RORB (gene 6096) (UniProt Q92753); assay: ATG_RORb_TRANS: Attagene TRANS-FACTORIAL HepG2 Assay for human RAR-related Orphan Receptor beta (RORb) (AID 2283010)
# Chain of human RAR-related Orphan Receptor beta (RORb), RORB (gene 6096) (Q92753 whole entry, looked up, the tested form may be a part): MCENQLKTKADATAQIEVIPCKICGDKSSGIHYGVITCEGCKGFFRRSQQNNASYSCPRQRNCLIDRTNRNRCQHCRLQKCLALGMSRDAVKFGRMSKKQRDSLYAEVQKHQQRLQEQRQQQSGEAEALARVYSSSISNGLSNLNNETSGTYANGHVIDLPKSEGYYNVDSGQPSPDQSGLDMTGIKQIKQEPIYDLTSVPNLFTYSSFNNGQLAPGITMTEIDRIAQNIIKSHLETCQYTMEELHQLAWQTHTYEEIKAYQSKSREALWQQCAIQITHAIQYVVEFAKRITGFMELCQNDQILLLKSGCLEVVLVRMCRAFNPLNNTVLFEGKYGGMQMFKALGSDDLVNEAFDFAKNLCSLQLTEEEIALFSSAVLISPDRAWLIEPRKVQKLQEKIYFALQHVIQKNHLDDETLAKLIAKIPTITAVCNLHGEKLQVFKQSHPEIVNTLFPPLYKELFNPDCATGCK
# Outline: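 Read-out is reporter mRNA induction, quantified by RT-PCR with fluorescent capillary electrophoresis, 24 h post-dose in transiently transfected HepG2 expressing exogenous NR-Gal4 chimera. Activity fitted upward versus DMSO.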
# [7] = molecular target: human Peroxisome Proliferator-activated Receptor delta (PPARd), PPARD (gene 5467) (UniProt Q03181); assay: ATG_PPARd_TRANS: Attagene TRANS-FACTORIAL HepG2 Assay for human Peroxisome Proliferator-activated Receptor delta (PPARd) (AID 2283002)
# Chain of human Peroxisome Proliferator-activated Receptor delta (PPARd), PPARD (gene 5467) (Q03181 whole entry, looked up, the tested form may be a part): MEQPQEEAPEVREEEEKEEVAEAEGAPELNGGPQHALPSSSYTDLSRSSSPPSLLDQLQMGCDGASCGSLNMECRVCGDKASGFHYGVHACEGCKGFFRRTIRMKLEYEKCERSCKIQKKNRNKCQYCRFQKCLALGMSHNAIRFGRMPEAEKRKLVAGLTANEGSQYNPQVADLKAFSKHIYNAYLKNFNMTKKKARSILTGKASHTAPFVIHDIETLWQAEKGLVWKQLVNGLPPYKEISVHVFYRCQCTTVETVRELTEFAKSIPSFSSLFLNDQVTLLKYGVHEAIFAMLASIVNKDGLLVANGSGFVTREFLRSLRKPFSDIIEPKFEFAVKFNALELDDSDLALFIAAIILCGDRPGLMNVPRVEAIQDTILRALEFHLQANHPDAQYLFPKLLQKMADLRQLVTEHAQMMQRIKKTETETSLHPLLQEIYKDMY
# Outline: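 Multiplexed trans-activation format: HepG2 liver cells expressing exogenous NR-Gal4 chimeras and GAL4-UAS reporters were exposed for 24 h. Reporter mRNA was detected by RT-PCR with capillary electrophoresis fluorescence; activity fitted as gain of signal relative to DMSO.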
# [8] = read-out: Intercellular Adhesion Molecule 1 (ICAM1), ICAM1 (gene 3383); assay: BSK_3C_ICAM1: BioMAP Diversity Plus: 3C Assay for Intercellular Adhesion Molecule 1 (ICAM1) Biomarker Activity (AID 2283003; active = hit-call score of the fitted dose curve at least 0.9, where 1 is the maximum; inactive = score below 0.9); settings: primary human endothelial cells (HUVEC); actives raise or lower the signal
# Outline: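 ELISA readout of ICAM1 in human umbilical vein endothelial cells in the 3C system, taken 24 h post-dose. Gain or loss of signal versus DMSO was fitted in both directions, with SRB total-protein staining run in parallel.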
# [9] = molecular target: Nuclear receptor subfamily 1 group I member 2 (Homo sapiens) (UniProt O75469); assay: ATG_PXR_TRANS: Attagene TRANS-FACTORIAL HepG2 Assay for human Pregnane X Receptor (PXR) (AID 2283008)
# Chain of Nuclear receptor subfamily 1 group I member 2 (Homo sapiens) (O75469 whole entry, looked up, the tested form may be a part): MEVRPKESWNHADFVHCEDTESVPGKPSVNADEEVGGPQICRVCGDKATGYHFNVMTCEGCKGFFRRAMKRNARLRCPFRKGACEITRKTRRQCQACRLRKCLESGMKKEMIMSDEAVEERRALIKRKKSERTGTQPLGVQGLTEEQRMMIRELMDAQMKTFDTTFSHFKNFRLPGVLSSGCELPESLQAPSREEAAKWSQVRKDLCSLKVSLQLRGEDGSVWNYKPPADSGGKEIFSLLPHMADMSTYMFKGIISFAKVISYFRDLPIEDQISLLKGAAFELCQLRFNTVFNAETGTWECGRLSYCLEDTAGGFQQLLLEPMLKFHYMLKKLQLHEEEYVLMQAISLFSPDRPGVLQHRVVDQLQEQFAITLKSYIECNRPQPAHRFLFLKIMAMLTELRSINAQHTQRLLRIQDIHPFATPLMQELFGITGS
# Outline: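 Transactivation by exogenous PXR–GAL4 fusion measured as reporter transcript induction after 24 h compound treatment of transfected human HepG2 cells. Read-out via RT-PCR and capillary electrophoresis of labelled fragments, fitted upward relative to DMSO.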
# [10] = molecular target: human Peroxisome Proliferator-activated Receptor alpha (PPARa), PPARA (gene 5465) (UniProt Q07869); assay: ATG_PPARa_TRANS: Attagene TRANS-FACTORIAL HepG2 Assay for human Peroxisome Proliferator-activated Receptor alpha (PPARa) (AID 2283001)
# Chain of human Peroxisome Proliferator-activated Receptor alpha (PPARa), PPARA (gene 5465) (Q07869 whole entry, looked up): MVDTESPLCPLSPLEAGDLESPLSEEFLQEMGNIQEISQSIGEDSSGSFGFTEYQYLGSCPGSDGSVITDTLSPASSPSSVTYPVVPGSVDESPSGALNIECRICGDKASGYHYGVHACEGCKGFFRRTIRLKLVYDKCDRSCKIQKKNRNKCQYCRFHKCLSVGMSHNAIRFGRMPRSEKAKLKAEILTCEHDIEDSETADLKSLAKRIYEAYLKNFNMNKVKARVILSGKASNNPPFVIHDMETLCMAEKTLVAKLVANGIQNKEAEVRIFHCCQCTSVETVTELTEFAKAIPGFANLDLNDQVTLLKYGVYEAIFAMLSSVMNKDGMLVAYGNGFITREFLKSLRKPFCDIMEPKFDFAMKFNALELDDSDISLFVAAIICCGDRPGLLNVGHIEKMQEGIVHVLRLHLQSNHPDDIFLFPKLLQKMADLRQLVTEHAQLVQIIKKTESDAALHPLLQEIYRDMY
# Outline: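 Cells (HepG2) are transfected with multiple reporter transcription units, exposed to chemical for 24 h, then total RNA is reverse-transcribed and amplified. Labelled products are quantified by capillary electrophoresis; induction is referenced to DMSO.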
smiles,measurement,setting,value
CCC(O)=C1C(=O)CC(C(=O)O)CC1=O (stereo not drawn),outcome,[1],inactive
same,outcome,[2],inactive
same,outcome,[3],inactive
same,AC50,[4],22.3 µM (active)
same,outcome,[5],inactive
same,outcome,[6],inactive
COC(=O)c1ccccc1S(=O)(=O)NC(=O)Nc1nc(OC(F)F)cc(OC(F)F)n1,outcome,[7],inactive
same,outcome,[8],inactive
same,outcome,[3],inactive
same,outcome,[4],inactive
same,outcome,[5],inactive
COc1nc(C)nc(NC(=O)NS(=O)(=O)c2ccccc2OCCCl)n1,outcome,[7],inactive
same,outcome,[3],inactive
same,outcome,[4],inactive
same,outcome,[5],inactive
O=C(Nc1ccc([N+](=O)[O-])cc1Cl)c1cc(Cl)ccc1O,outcome,[7],inactive
same,outcome,[1],inactive
same,outcome,[2],inactive
same,AC50,[3],0.313 µM (active)
same,outcome,[4],inactive
same,outcome,[9],inactive
same,outcome,[5],inactive
same,outcome,[6],inactive
COC(=O)CSc1cc(N=c2sc(=O)n3n2CCCC3)c(F)cc1Cl,outcome,[10],inactive
same,outcome,[3],inactive
same,AC50,[4],27.4 µM (active)
CSC(=O)c1cccc2nnsc12,outcome,[10],inactive
same,outcome,[3],inactive
same,outcome,[4],inactive
same,outcome,[5],inactive
Oc1ccc(C(c2ccc(O)cc2)C(Cl)(Cl)Cl)cc1,outcome,[10],inactive
same,AC50,[8],27.6 µM (active)
same,AC50,[3],19.8 µM (active)
same,outcome,[4],inactive
same,outcome,[9],inactive
same,outcome,[6],inactive
CCCOC(=O)NCCCN(C)C,outcome,[10],inactive
same,outcome,[1],inactive
same,outcome,[2],inactive
same,outcome,[3],inactive
same,outcome,[4],inactive
CCOC(=O)COc1cc(-n2ncc(C(F)(F)F)c(C)c2=O)c(F)cc1Cl,outcome,[10],inactive
same,outcome,[1],inactive
same,outcome,[2],inactive
same,outcome,[3],inactive
same,outcome,[4],inactive
same,outcome,[9],inactive
same,outcome,[5],inactive
CCOC(=O)C(C)Oc1ccc(Oc2nc3ccc(Cl)cc3o2)cc1 (stereo not drawn),outcome,[1],inactive
same,outcome,[3],inactive
same,outcome,[4],inactive
C[C@]12CC[C@@H]3c4ccc(O)cc4C[C@@H](CCCCCCCCCS(=O)CCCC(F)(F)C(F)(F)F)[C@H]3[C@@H]1CC[C@@H]2O (stereo partly drawn),outcome,[7],inactive
same,outcome,[8],inactive
same,outcome,[1],inactive
same,AC50,[3],2.05 µM (active)
same,outcome,[4],inactive
same,AC50,[9],494 nM (active) [middle of 4 runs]
same,outcome,[6],inactive
CCSC(=O)N(CC(C)C)CC(C)C,outcome,[8],inactive
same,outcome,[1],inactive
same,outcome,[3],inactive
same,outcome,[4],inactive
COC(=O)c1cccc(C)c1S(=O)(=O)NC(=O)Nc1nc(OCC(F)(F)F)nc(N(C)C)n1,outcome,[7],inactive
same,outcome,[8],inactive
same,outcome,[1],inactive
same,outcome,[2],inactive
same,outcome,[3],inactive
same,outcome,[4],inactive
same,outcome,[9],inactive
same,outcome,[5],inactive
S=C([S-])NCCNC(=S)[S-].[Mn+2],outcome,[10],inactive
same,outcome,[4],inactive
same,outcome,[6],inactive
COC(=O)c1ccc(I)cc1S(=O)(=O)NC(=O)Nc1nc(C)nc(OC)n1,outcome,[10],inactive
same,outcome,[3],inactive
same,outcome,[4],inactive
COCCO,outcome,[10],inactive
same,outcome,[1],inactive
same,outcome,[2],inactive
same,outcome,[3],inactive
same,outcome,[4],inactive
same,outcome,[5],inactive
same,outcome,[6],inactive

# From PubChem BioAssay (EPA / NIEHS)
